About 2,500 (0.83%) of roughly 300,000 compounds were called active. Cut-off read from the data, not from the text of the source: active = inhibition above about 60%; inconclusive = no clear call, values can overlap the other calls; inactive = below that. The full list was thinned out, with actives kept by preference.
Assay: 5' untranslated region of α-synuclein, MLPCN primary screen (AID 1813);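 note: H4 neuroglioblastoma cells stably carrying SNCA 5'UTR luciferase fusion; 0% = DMSO wells and 100% = positive control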
Settings: alpha-synuclein 5'UTR reporter, inhibitor activity; active compounds read high; tested at 7.5 µM

| Structure (SMILES) | inhibition |
| --- | --- |
| CNP1(NC)=Nc2nn(-c3ccccc3)c(N)c2C(c2ccccc2)=N1 | 9.19% (inactive) |
| Cc1c(Oc2cc(NN3CCCCC3)c([N+](=O)[O-])cc2[N+](=O)[O-])cccc1[N+](=O)[O-] | 15.3% (inactive) |
| Cc1ccc(P(=S)(c2ccc(C)o2)N2CCOCC2)o1 | -9.28% (inactive) |
| c1cc2c(cc1[C@H]1OC[C@H]3[C@@H]1CO[C@@H]3c1ccc3c(c1)OCO3)OCO2 | 72.8% (active) |
| COc1ccc2c(c1O)-c1cccc3c1[C@@H](C2)N(C)CC3 | -3.62% (inactive) |
| CCOc1ccc(-c2cc(C)[n+](CCN(CC)CC)c(-c3ccc(OCC)cc3)c2)cc1 | 95.2% (active) |
| CN1CCN(c2cc(N3CCNCC3)ccc2[N+](=O)[O-])CC1 | 9.3% (inactive) |
| CC(C)n1c(=O)c(C=Nc2ccc(Br)cc2)c(O)n(Cc2ccco2)c1=O | -1.22% (inactive) |
| CCN(N=Nc1nonc1OC)c1nonc1OC | -2.32% (inactive) |
| O=C(OCCN1CCOCC1)C1(c2ccccc2)CCCC1 | 1.68% (inactive) |
| O=C1/C(=C\c2ccc3c(c2)OCO3)N2CCC1CC2 | 17.4% (inactive) |
| CSc1nc2ccc(C)cc2c(=O)n1-c1cccnc1 | -1.34% (inactive) |
| Cc1ccc(Cn2c(C)c3cnn(CC(=O)N4CCC5(CC4)OCCO5)c(=O)c3c2C)cc1 | 12% (inactive) |
| CCCCCCCCCCCCn1ccc(=N)cc1 | 104% (active) |
| COc1cccc(-c2nc3ccc(N4CCN(C)CC4)cc3[nH]2)c1 | 68.9% (active) |
| Cc1cccc(NC(=O)N2CC3CC(C2)c2cccc(=O)n2C3)c1 (stereo not given) | 13.7% (inactive) |
| Cc1cccc2c(CCN)c[nH]c12 | 10.6% (inactive) |
| Cc1nc2ccc(N3CCN(C)CC3)cc2nc1C | -72% (inactive) |
| CN(C)c1ccc(/C=C2\CC3C4CC=C5CC(O)CCC5(C)C4CCC3(C)C2=O)cc1 (stereo not given) | 8.56% (inactive) |
| c1cc2c(cc1CCNC1CCCCCC1)OCO2 | 2.86% (inactive) |

Source: PubChem BioAssay AID1813 (Broad Institute, 2009)
